From PubChem BioAssay (NCATS) come the findings set out here.

Assay in all cases: qHTS profiling for inhibitors of Plasmodium falciparum proliferation (AID 504749); further: nearly all actives have a fitted effect of over 60% in size
Common to all, as to conditions: P. falciparum in erythrocytes, SYBR Green DNA, 72 h; series mostly up to 28.7 µM
In general terms: Quantitative high-throughput screening tests each substance at several concentrations.

Assay [1] relates to AA1029. The essentials:
(§1)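 In a 72 h erythrocytic culture (37 C, humidified, 5% CO2) at 2.5% hematocrit and 0.3% starting parasitemia, compounds were tested; SYBR Green I in detergent lysis buffer stained parasite DNA overnight.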

In assay [2] the test system is CP211. The essentials:
as §1

Assay [3] deals with CP215. The essentials: as §1
The subject of assay [4] is CP260. The essentials:
as §1

The subject of assay [5] is CP297. The method in brief: as §1
Assay [6] relates to CP315. The essentials: as §1
Assay [7] relates to CP335. The essentials:
as §1

Assay [8] has as its system DFO2036. The essentials:
as §1

The subject of assay [9] is DIV30. The essentials:
as §1

The subject of assay [10] is FAB9. The method in brief: as §1
Assay [11] concerns ICS. The method in brief: as §1
In assay [12] the test system is JCK. The method in brief:
as §1

For assay [13], the system named is N140. The essentials: as §1
The subject of assay [14] is PAD. The method in brief:
as §1

In assay [15] the test system is PC15. The method in brief: as §1
Assay [16] concerns PC26. The essentials:
as §1

Assay [17] concerns TAB109. The method in brief: as §1
Assay [18] relates to TAB113. The method in brief:
as §1

Assay [19] deals with TAB165. The method in brief:
as §1

The subject of assay [20] is W2. The method in brief:
as §1

Records with an inconclusive call do not appear. The source made the active and inactive calls. The call rests on the fitted dose curve; in most records, active means well fitted inhibition curve with a large enough effect; inconclusive means small, poorly fitted or top-dose-only effect; inactive means flat fitted curve, though single readings scatter.
Potency means the concentration at half of the fitted maximal effect.

On to `C/C1=C2/[N-]C(C(CC(N)=O)[C@@]2(C)CCC(=O)NCC(C)OP(=O)([O-])O[C@H]2[C@@H](O)[C@@H](n3cnc4cc(C)c(C)cc43)O[C@@H]2CO)[C@]2(C)N=C(/C(C)=C3N=C(/C=C4N=C1C(CCC(N)=O)C\4(C)C)[C@@H](CCC(N)=O)[C@]\3(C)CC(N)=O)[C@@H](CCC(N)=O)[C@]2(C)CC(N)=O.CC(=O)O.[Co]` (some centres not stated), for which the Potency entry in assay [1], in assay [2], in [3], in assay [4], in assay [5] and in [6] was “inactive” each time. The Potency result in [7], in assay [8], in [9], in [10], in assay [11] and in [12] was “inactive” each time. The Potency entry in assay [13], in [14], in [15], in assay [16], in assay [17] and in [18] was “inactive” throughout. The Potency result in [19] was “inactive”. For the same molecule, the Potency in assay [20] is 601 nM (active).

With `CO[C@H]1OC2O[C@@]3(C)CC[C@H]4[C@H](C)CC[C@@H]([C@H]1C)[C@@]24OO3` (some centres not stated), the Potency in assay [1] was 31.6 nM (active); in assay [2] it was 75.7 nM (active); in assay [3], 30.1 nM (active); in assay [4], 14.1 nM (active); in [5] it was 23.9 nM (active); in assay [6], 95.3 nM (active). Besides, the Potency in assay [7] is 23.9 nM (active); in assay [8] it was 15.8 nM (active); in [9] it was 15.1 nM (active); in assay [10], 22.4 nM (active); in assay [11], 4.5 nM (active); in assay [12] it was 12600 nM (active). The Potency was 12.6 nM (active) in assay [13]; 20 nM (active) in [14]; 11.2 nM (active) in assay [15]; 15.1 nM (active) in assay [16]; 12.6 nM (active) in assay [17]; 11.2 nM (active) in assay [18]. Also, the results for the Potency in [19] and in assay [20] were 22.4 nM (active) and 6 nM (active), respectively.

Turning to `C=C1[C@@H]2CC[C@H](C2)C1(C)C`, the Potency result in [1], in assay [2], in assay [3], in assay [4], in [5] and in assay [6] was “inactive” in each case. In addition, the Potency entry in assay [7], in assay [8], in assay [9], in assay [10], in assay [11] and in assay [12] was “inactive” throughout. Moreover, the Potency entry in [13], in [14], in assay [15], in [16], in assay [17] and in assay [18] was “inactive” throughout. Besides, the Potency result in assay [19] and in assay [20] was “inactive” each time.

For `C[C@]12CC[C@@H]3c4ccc(O)cc4CC[C@H]3[C@@H]1C[C@H](O)C2O` (some centres not stated), the Potency result in assay [1], in assay [2], in assay [3], in assay [4], in [5] and in assay [6] was “inactive” throughout. Further, the Potency entry in assay [7], in [8], in [9], in assay [10], in assay [11] and in [12] was “inactive” throughout. Moreover, the Potency entry in [13], in [14], in [15], in assay [16], in assay [17] and in assay [18] was “inactive” in each case. In addition, the Potency result in [19] and in [20] was “inactive” in each case.

For `OCC1O[C@H](O[C@H]2C(O)C(O)C(O)O[C@@H]2CO)C(O)C(O)C1O` (some centres not stated), the Potency entry in assay [1], in [2], in assay [3], in assay [4], in assay [5] and in [6] was “inactive” each time. Also, the Potency entry in [7], in assay [8], in [9], in assay [10], in [11] and in [12] was “inactive” throughout. Further, the Potency entry in [13], in [14], in [15], in assay [16], in [17] and in assay [18] was “inactive” throughout. Moreover, the Potency entry in [19] and in assay [20] was “inactive” each time.

In the case of `CC1(C)SC2C(NC(=O)C(C(=O)O)c3ccccc3)C(=O)N2C1C(=O)O` (configuration not stated), the Potency result in assay [1], in assay [2], in assay [3], in assay [4], in assay [5] and in assay [6] was “inactive” in each case. For the same molecule, the Potency entry in assay [7], in assay [8], in assay [9], in assay [10], in assay [11] and in assay [12] was “inactive” in each case. In addition, the Potency result in assay [13], in assay [14], in [15], in assay [16], in assay [17] and in assay [18] was “inactive” in each case. In addition, the Potency entry in assay [19] and in assay [20] was “inactive” in each case.

In the case of `CC(=O)OCC(=O)[C@@]1(O)CCC2C3C[C@H](C)C4=CC(=O)C=CC4(C)C3C(O)CC21C` (some centres not stated), the Potency entry in assay [1], in assay [2], in assay [3], in [4], in assay [5] and in assay [6] was “inactive” throughout. The Potency entry in assay [7], in [9], in [10], in [11], in assay [12] and in assay [13] was “inactive” each time. The Potency entry in assay [14], in assay [15], in [16], in assay [17], in assay [18] and in [19] was “inactive” in each case. In addition, in [20], the Potency result was “inactive”.

In the case of `O=C(OC[C@@H]1O[C@@](O)(COC(=O)c2cccnc2)[C@H](OC(=O)c2cccnc2)[C@H]1OC(=O)c1cccnc1)c1cccnc1`, the Potency result in [1], in assay [2], in [3], in assay [4], in assay [5] and in assay [6] was “inactive” throughout. For the same molecule, the Potency result in [7], in assay [8], in [9], in assay [10], in assay [11] and in assay [12] was “inactive” throughout. Besides, the Potency entry in [13], in assay [14], in assay [15], in assay [16], in [18] and in assay [19] was “inactive” in each case. Moreover, in [20], the Potency entry is “inactive”.

On to `CC(=O)N[C@H]1[C@H](O[C@@H]2c3ccc(c(Cl)c3)Oc3cc4cc(c3O[C@@H]3O[C@H](CO)[C@@H](O)[C@H](O)C3C)Oc3ccc(cc3Cl)C[C@H]3NC(=O)[C@@H](N)c5ccc(O)c(c5)Oc5cc(O)cc(c5)[C@H](NC3=O)C(=O)N[C@H]4C(=O)N[C@H]3C(=O)N[C@@H]2C(=O)N[C@@H](C(=O)O)c2cc(O)cc(O[C@H]4O[C@H](CO)[C@@H](O)C(O)[C@@H]4O)c2-c2cc3ccc2O)O[C@H](CO)[C@@H](O)[C@@H]1O` (some centres not stated), for which the Potency result in assay [1], in [2], in assay [3], in assay [4], in assay [5] and in [6] was “inactive” throughout. Moreover, the Potency entry in assay [7], in [8], in [9], in assay [10], in assay [11] and in [12] was “inactive” throughout. Moreover, the Potency entry in assay [13], in assay [14], in assay [15], in [16], in [18] and in assay [19] was “inactive” each time. For the same molecule, the Potency result in assay [20] was “inactive”.

On to `NC(=O)NC(CCC(=O)O)C(=O)O` (configuration not stated), for which the Potency result in [1], in assay [2], in [3], in assay [4], in [5] and in [6] was “inactive” each time. Also, the Potency result in assay [7], in assay [8], in assay [9], in assay [10], in [11] and in assay [12] was “inactive” each time. For the same molecule, the Potency result in assay [13], in [14], in [15], in assay [17], in assay [18] and in [19] was “inactive” in each case. For the same molecule, in assay [20], the Potency result is “inactive”.

As to `Cc1ccccc1N1C(=O)c2cc(N)ccc2N/C1=C\F`, the Potency result in [1], in [2], in assay [3], in assay [4], in assay [5] and in assay [6] was “inactive” throughout. In addition, the Potency entry in assay [7], in [8], in assay [9], in [10], in assay [12] and in assay [13] was “inactive” each time. Further, the Potency entry in assay [14], in assay [15], in assay [16], in assay [17], in assay [18] and in [19] was “inactive” throughout.

In the case of `COc1cc2c(cc1O)CCN[C@@]21CS[C@H]2c3c(OC(C)=O)c(C)c4c(c3C(COC1=O)N1C2C2c3c(cc(C)c(OC)c3O)CC([C@@H]1O)N2C)OCO4` (some centres not stated), the Potency in [1] is 0.9 nM (active); in [2], 0.5 nM (active); in [3], 0.5 nM (active); in assay [4], 0.9 nM (active); in assay [5] it was 0.5 nM (active); in assay [6] it was 1.5 nM (active). Also, the Potency in assay [7] is 0.4 nM (active); in assay [8], 0.9 nM (active); in [9], 1.5 nM (active); in assay [10] it was 1 nM (active); in [11] it was 0.9 nM (active); in [13], 1 nM (active). For the same molecule, the Potency in assay [15] was 1.1 nM (active); in assay [16], 1.3 nM (active); in assay [17] it was 0.9 nM (active); in assay [18], 0.9 nM (active); in assay [19], 1 nM (active); in assay [20], 0.4 nM (active).
